{"source": "ChEMBL document CHEMBL1961873", "about": "“Compounds: GSK PKIS; Assays: Nanosyn kinase panel” (2012)"}
{"molecular_target": "Protein kinase C beta type (Homo sapiens) (UniProt P05771)", "sequence (P05771 2-671 limits assumed)": "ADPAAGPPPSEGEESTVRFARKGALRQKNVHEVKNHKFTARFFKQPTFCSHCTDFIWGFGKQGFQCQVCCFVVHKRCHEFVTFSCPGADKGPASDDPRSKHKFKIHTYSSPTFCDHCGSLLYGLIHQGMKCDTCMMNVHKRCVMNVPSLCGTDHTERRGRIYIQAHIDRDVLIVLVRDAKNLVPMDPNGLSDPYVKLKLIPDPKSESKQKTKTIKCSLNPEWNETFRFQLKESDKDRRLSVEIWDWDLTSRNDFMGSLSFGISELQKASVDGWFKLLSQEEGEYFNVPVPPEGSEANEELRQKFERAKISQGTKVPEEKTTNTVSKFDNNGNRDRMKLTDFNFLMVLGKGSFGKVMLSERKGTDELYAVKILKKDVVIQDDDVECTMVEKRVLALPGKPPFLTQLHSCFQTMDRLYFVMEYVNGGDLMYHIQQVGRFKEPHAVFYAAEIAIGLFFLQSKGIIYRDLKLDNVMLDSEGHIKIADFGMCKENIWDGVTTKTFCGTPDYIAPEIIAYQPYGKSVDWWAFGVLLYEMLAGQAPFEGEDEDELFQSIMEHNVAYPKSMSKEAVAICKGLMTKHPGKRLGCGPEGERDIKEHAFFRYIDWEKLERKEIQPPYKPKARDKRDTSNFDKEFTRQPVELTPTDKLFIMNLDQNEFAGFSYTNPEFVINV", "settings": "at 0.1 µM", "units": {"inhibition": "%"}}
{"smiles": "CN(C)CCCn1c(-c2nonc2N)nc2cnccc21", "inhibition": 1.86}
{"smiles": "CN(c1ccc(NC(=O)Nc2ccc(OC(F)(F)F)cc2)cc1)c1ccnc(Nc2cccc(S(N)(=O)=O)c2)n1", "inhibition": 0.45}
{"smiles": "O=C(Nc1ccc(Oc2ccc3[nH]c(NC(=O)c4ccco4)nc3c2)cc1)Nc1cc(C(F)(F)F)ccc1F", "inhibition": -0.09}
{"smiles": "c1ccc(Cc2nc3ccc(Nc4ncnc5ccccc45)cc3[nH]2)cc1", "inhibition": 1.26}
{"smiles": "C[C@@H](Oc1cc(-n2cnc3ccc(OCC4CCN(C)CC4)cc32)sc1C(N)=O)c1ccccc1C(F)(F)F", "inhibition": 0.2}
{"smiles": "Nc1nccc(-c2c(-c3ccc(F)cc3)nn3cc(C(F)(F)F)ccc23)n1", "inhibition": -1.02}
{"smiles": "NC(=O)c1cccc(Nc2nccc(Nc3cccc(F)c3)n2)c1", "inhibition": -2.22}
{"smiles": "Nc1nccc(C#Cc2cncnc2Nc2ccc(OCc3cccc(F)c3)c(Cl)c2)n1", "inhibition": 2.69}
{"smiles": "NC(=O)c1sc(-n2cnc3ccccc32)cc1OCc1ccccc1Br", "inhibition": -0.55}
{"smiles": "CN(C)c1cc2c(Nc3ccc4c(cnn4Cc4ccccc4)c3)ncnc2cn1", "inhibition": 0.49}
{"smiles": "NS(=O)(=O)c1ccc(-c2cc3ccncc3cc2OCc2ccccc2)cc1", "inhibition": 0.43}
{"smiles": "Nc1ccc(C#Cc2cncnc2Nc2ccc(OCc3cccc(F)c3)c(Cl)c2)cc1", "inhibition": 1.2}
{"smiles": "FC(F)(F)c1ccc(-c2nn3ncccc3c2-c2ccnc(Nc3ccc4c(c3)OCCO4)n2)cc1", "inhibition": 8.14}
{"smiles": "Cc1cc(-c2ccccn2)cc(C)c1/C=C/c1cncc(-c2nn[nH]n2)c1", "inhibition": 0.54}
{"smiles": "CCn1c(-c2nonc2N)nc2c(C#CC(C)(C)O)nc(OCCNC)cc21", "inhibition": 4.85}
{"smiles": "Oc1cccc(-c2nc(-c3ccccc3)[nH]c2-c2ccncc2)c1", "inhibition": 2.07}
{"smiles": "C[C@@H](Oc1cc(-n2cnc3ccc(OC[C@@H](O)CO)cc32)sc1C(N)=O)c1ccccc1Cl", "inhibition": -0.38}
{"smiles": "OCc1ccc(-c2nc(-c3ccccn3)c(-c3ccc4c(c3)OCO4)[nH]2)cc1", "inhibition": 0.21}
{"smiles": "Cc1ccc(NC(=O)CC2CC2)cc1-c1ccc(C(=O)NCC2CC2)cc1", "inhibition": -0.34}
{"smiles": "COc1ccc(-c2nn3ncccc3c2-c2ccnc(Nc3cccc(C(F)(F)F)c3)n2)cc1", "inhibition": 1.46}
{"smiles": "Cc1ccc2c(c1)/C(=N/Nc1ccc(S(N)(=O)=O)cc1)C(=O)N2", "inhibition": -0.92}
{"smiles": "COc1cc(/C=N/Nc2ncnc3c2cnn3C(C)C)ccc1O", "inhibition": 0.72}
{"smiles": "NS(=O)(=O)c1ccc(NC=C2C(=O)Nc3ccc4ncsc4c32)cc1", "inhibition": 0.12}
{"smiles": "COc1cc(Nc2nccc(-c3cnn4ncccc34)n2)cc(OC)c1", "inhibition": 0.12}
{"smiles": "CCS(=O)(=O)c1ccc(OC)c(Nc2nccc(N(C)c3ccc4c(C)n[nH]c4c3)n2)c1", "inhibition": 0.4}
{"smiles": "Cc1ccc(Nc2ccnc(Nc3cccc(C(N)=O)c3)n2)cc1O", "inhibition": 0.32}
{"smiles": "CS(=O)(=O)Nc1cccc(-c2ccc3c(NC(=O)C4CC4)n[nH]c3c2)c1", "inhibition": -1.18}
{"smiles": "NS(=O)(=O)c1ccc(Nc2cc(-c3cccc(O)c3)n[nH]2)cc1", "inhibition": -3.34}
{"smiles": "COC(=O)c1cncc(/C=C/c2c(C)cc(O)cc2C)c1", "inhibition": 0.78}
{"smiles": "COc1cc2ncnc(Nc3ccc(C)c(O)c3)c2cc1OC", "inhibition": 1.28}
{"smiles": "COC(=O)Nc1nc2cc(Oc3ccc(NC(=O)Nc4cccc(Br)c4)cc3)ccc2[nH]1", "inhibition": -0.97}
{"smiles": "[O-][S+]1CCN(Cc2ccc(-c3ccc4ncnc(Nc5ccc(OCc6ccccc6)c(Cl)c5)c4c3)o2)CC1", "inhibition": 0.56}
{"smiles": "COc1cc2ncn(-c3cc(OCc4ccccc4S(C)(=O)=O)c(C#N)s3)c2cc1OC", "inhibition": 2.71}
{"molecular_target": "Protein kinase C beta type (Homo sapiens) (UniProt P05771)", "settings": "at 1 µM", "units": {"inhibition": "%"}}
{"smiles": "CN(C)CCCn1c(-c2nonc2N)nc2cnccc21", "inhibition": 14.5}
{"smiles": "CN(c1ccc(NC(=O)Nc2ccc(OC(F)(F)F)cc2)cc1)c1ccnc(Nc2cccc(S(N)(=O)=O)c2)n1", "inhibition": 0.52}
{"smiles": "O=C(Nc1ccc(Oc2ccc3[nH]c(NC(=O)c4ccco4)nc3c2)cc1)Nc1cc(C(F)(F)F)ccc1F", "inhibition": -1.32}
{"smiles": "c1ccc(Cc2nc3ccc(Nc4ncnc5ccccc45)cc3[nH]2)cc1", "inhibition": 1.59}
{"smiles": "C[C@@H](Oc1cc(-n2cnc3ccc(OCC4CCN(C)CC4)cc32)sc1C(N)=O)c1ccccc1C(F)(F)F", "inhibition": 5.91}
{"smiles": "Nc1nccc(-c2c(-c3ccc(F)cc3)nn3cc(C(F)(F)F)ccc23)n1", "inhibition": 0.52}
{"smiles": "NC(=O)c1cccc(Nc2nccc(Nc3cccc(F)c3)n2)c1", "inhibition": -5.72}
{"smiles": "Nc1nccc(C#Cc2cncnc2Nc2ccc(OCc3cccc(F)c3)c(Cl)c2)n1", "inhibition": 2.19}
{"smiles": "NC(=O)c1sc(-n2cnc3ccccc32)cc1OCc1ccccc1Br", "inhibition": 0.73}
{"smiles": "CN(C)c1cc2c(Nc3ccc4c(cnn4Cc4ccccc4)c3)ncnc2cn1", "inhibition": 1.62}
{"smiles": "NS(=O)(=O)c1ccc(-c2cc3ccncc3cc2OCc2ccccc2)cc1", "inhibition": 3.25}
{"smiles": "Nc1ccc(C#Cc2cncnc2Nc2ccc(OCc3cccc(F)c3)c(Cl)c2)cc1", "inhibition": 2.03}
{"smiles": "FC(F)(F)c1ccc(-c2nn3ncccc3c2-c2ccnc(Nc3ccc4c(c3)OCCO4)n2)cc1", "inhibition": 11.9}
{"smiles": "Cc1cc(-c2ccccn2)cc(C)c1/C=C/c1cncc(-c2nn[nH]n2)c1", "inhibition": 0.37}
{"smiles": "CCn1c(-c2nonc2N)nc2c(C#CC(C)(C)O)nc(OCCNC)cc21", "inhibition": 29.9}
{"smiles": "Oc1cccc(-c2nc(-c3ccccc3)[nH]c2-c2ccncc2)c1", "inhibition": 8.23}
{"smiles": "C[C@@H](Oc1cc(-n2cnc3ccc(OC[C@@H](O)CO)cc32)sc1C(N)=O)c1ccccc1Cl", "inhibition": 1.7}
{"smiles": "OCc1ccc(-c2nc(-c3ccccn3)c(-c3ccc4c(c3)OCO4)[nH]2)cc1", "inhibition": 0.2}
{"smiles": "Cc1ccc(NC(=O)CC2CC2)cc1-c1ccc(C(=O)NCC2CC2)cc1", "inhibition": 2.08}
{"smiles": "COc1ccc(-c2nn3ncccc3c2-c2ccnc(Nc3cccc(C(F)(F)F)c3)n2)cc1", "inhibition": 2.39}
{"smiles": "Cc1ccc2c(c1)/C(=N/Nc1ccc(S(N)(=O)=O)cc1)C(=O)N2", "inhibition": 0.39}
{"smiles": "COc1cc(/C=N/Nc2ncnc3c2cnn3C(C)C)ccc1O", "inhibition": 3.01}
{"smiles": "NS(=O)(=O)c1ccc(NC=C2C(=O)Nc3ccc4ncsc4c32)cc1", "inhibition": 2.75}
{"smiles": "COc1cc(Nc2nccc(-c3cnn4ncccc34)n2)cc(OC)c1", "inhibition": 8.95}
{"smiles": "CCS(=O)(=O)c1ccc(OC)c(Nc2nccc(N(C)c3ccc4c(C)n[nH]c4c3)n2)c1", "inhibition": -2.93}
{"smiles": "Cc1ccc(Nc2ccnc(Nc3cccc(C(N)=O)c3)n2)cc1O", "inhibition": 4.35}
{"smiles": "CS(=O)(=O)Nc1cccc(-c2ccc3c(NC(=O)C4CC4)n[nH]c3c2)c1", "inhibition": -0.16}
{"smiles": "NS(=O)(=O)c1ccc(Nc2cc(-c3cccc(O)c3)n[nH]2)cc1", "inhibition": 1.78}
{"smiles": "COC(=O)c1cncc(/C=C/c2c(C)cc(O)cc2C)c1", "inhibition": 2.09}
{"smiles": "COc1cc2ncnc(Nc3ccc(C)c(O)c3)c2cc1OC", "inhibition": 5.43}
{"smiles": "COC(=O)Nc1nc2cc(Oc3ccc(NC(=O)Nc4cccc(Br)c4)cc3)ccc2[nH]1", "inhibition": 2.4}
{"smiles": "[O-][S+]1CCN(Cc2ccc(-c3ccc4ncnc(Nc5ccc(OCc6ccccc6)c(Cl)c5)c4c3)o2)CC1", "inhibition": 0.65}
{"smiles": "COc1cc2ncn(-c3cc(OCc4ccccc4S(C)(=O)=O)c(C#N)s3)c2cc1OC", "inhibition": 5.16}
